High-throughput results as filed in PubChem.
A selection: hits, their analogues and other compounds. The true share with any hit is near 7.5%.
Rab9 prom act = qHTS Assay for Rab9 Promoter Activators | Potency, µM (top dose mostly 9.22 µM), for the others: at the top dose activation, negative = inhibition, hits mostly activators | Huh7 Rab9 promoter-luciferase reporter, luminescence, 24 h | 320,000 tested, 2.8% active; further: % of control where 0% means no effect; nearly all actives have a fitted effect of over 60% in size
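Huh7 reporter line, Rab9 promoter upstream of luciferase. Compound exposure 24 h at 37 °C in reduced-serum medium with 10% FBS. Read-out: luminescence.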
FLuc modulator = qHTS profiling assay for firefly luciferase inhibitor/activator using purifed enzyme and Km concentrations of substrates (counterscreen for miR-21 project). 360,000 tested, 6.9% active. Potency, µM (highest dose often 57.5 µM), for the others: at the top dose activity change, negative = inhibition, usual class: inhibitors. purified FLuc, Km substrates, luminescence inhibition. Luciferin 4-monooxygenase (Photinus pyralis), P08659;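 further: plate controls were vehicle for no effect and reference inhibitor for full effect; nearly all actives have a fitted effect of over 55% in size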
Target sequence (P08659 whole entry, looked up): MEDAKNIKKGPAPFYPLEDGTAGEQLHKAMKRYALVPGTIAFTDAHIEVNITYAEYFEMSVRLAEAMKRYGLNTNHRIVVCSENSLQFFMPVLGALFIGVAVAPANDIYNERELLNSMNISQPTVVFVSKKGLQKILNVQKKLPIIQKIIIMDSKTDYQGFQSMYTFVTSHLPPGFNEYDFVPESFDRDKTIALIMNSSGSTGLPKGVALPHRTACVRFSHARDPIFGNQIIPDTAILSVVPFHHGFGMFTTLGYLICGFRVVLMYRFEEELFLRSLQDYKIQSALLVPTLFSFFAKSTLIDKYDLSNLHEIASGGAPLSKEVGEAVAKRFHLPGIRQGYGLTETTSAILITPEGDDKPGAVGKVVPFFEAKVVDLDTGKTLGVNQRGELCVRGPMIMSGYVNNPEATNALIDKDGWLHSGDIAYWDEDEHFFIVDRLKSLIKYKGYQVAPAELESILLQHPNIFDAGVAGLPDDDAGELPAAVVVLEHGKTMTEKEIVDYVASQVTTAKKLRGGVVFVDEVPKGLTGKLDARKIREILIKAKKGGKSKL
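Purified P. pyralis luciferase, 10 nM final, with Km-level 10 uM D-luciferin and 10 uM ATP in 50 mM Tris acetate pH 7.5, 10 mM Mg acetate, 0.01% Tween-20, 0.05% BSA; 6-point qHTS titration about 60 µM downward; luminescence read.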
ELG1 genotoxic = qHTS screen for small molecules that induce genotoxicity in human embryonic kidney (HEK293T) cells expressing luciferase-tagged ELG1; 330,000 tested, 1.3% active; AID 504466, 2011; Potency, µM (doses to about 46 µM), for the others: at the top dose activity change, positive = activation, actives largely listed as activators; HEK293T ELG1-luciferase reporter, luminescence, 16 h; further: % of control where 0% means no effect; nearly all actives have a fitted effect of over 60% in size
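After overnight (16 hr) compound treatment at 37 °C, ELG1-luciferase HEK293T cells were lysed with ONE-Glo; luminescence quantified 30 min later at room temperature.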
NPC1 prom act = qHTS Assay for NPC1 Promoter Activators. Potency, µM (highest dose often 9.22 µM), for inactives: at the top dose activation, actives largely listed as activators. Huh7 NPC1 promoter luciferase reporter, 24 h. 320,000 tested, 2.4% active; further: % of control where 0% means no effect; nearly all actives have a fitted effect of over 60% in size
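Luminescence read-out of NPC1 promoter-driven luciferase in stably transfected Huh7 cells; compounds delivered in DMSO and left 24 h at 37C, 5% CO2, qHTS titration format.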
SMN2 splice enh = qHTS Assay for Enhancers of SMN2 Splice Variant Expression; HEK293 SMN2-luciferase splicing reporter, luminescence, 30-36 h; Potency, µM (titrated, usually from 46.1 µM), without a hit: at the highest dose activity change, positive = activation, actives largely listed as activators; 210,000 tested, 2.8% active; further: % of control where 0% means no effect; nearly all actives have a fitted effect of over 55% in size
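HEK293 cells carry an SMN2 […]–luciferase reporter in which exon 7 inclusion puts luciferase in frame. Cells were plated 10-12 h before compound addition, then incubated 30-36 h at 37C. ONE-Glo luminescence was read; sodium butyrate at 4.5 mM final served as control.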
Luc counter = Counterscreen for Luciferase (Kinase-Glo TM) Inhibition | Luciferin 4-monooxygenase (Photuris pensylvanica), Q27757 | Potency, µM (series often up to 38.3 µM), inactives show at the top dose activity change, negative = inhibition, hits mostly inhibitors | AID 1379, 2008 | 200,000 tested, 0.28% active | Kinase-Glo luciferase, ATP luminescence, 8 min; further: on the % scale 0 is the no-effect control and ±100 the full control effect; nearly all actives have a fitted effect of over 60% in size
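Compound is pinned into ATP-containing buffer (10 uM ATP, imidazole pH 7.2, 7 mM MgCl2). Kinase-Glo luciferase reagent is then added. Light output is recorded following an 8-min room-temperature incubation.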
An asterisk follows results filed as active; ? = inconclusive; nt = not tested or not shown; [ ] = another dose, or the depositor's remark. The call rests on the fitted dose curve; in most records, active means well fitted curve in the direction sought with a large enough effect; inconclusive means small, poorly fitted or top-dose-only effect, or another doubt; inactive means no such curve, though single readings can be large; an effect the other way counts as inactive or inconclusive. Potency means the concentration at half of the fitted maximal effect.

SMILES | Rab9 prom act | FLuc modulator | ELG1 genotoxic | NPC1 prom act | SMN2 splice enh | Luc counter
Cc1ccc(C(=O)Nc2ccc(Br)cc2)cc1S(=O)(=O)N1CCOCC1 | nt | -18% | nt | nt | nt | nt
COc1ccccc1CNC(=O)c1cnc2sc(N3CCOCC3)nn2c1=O | nt | -1% | nt | nt | nt | nt
COc1ccc2oc(=O)c(C(=O)Nc3cccc(C(C)=O)c3)cc2c1 | ? | 4.8µM* | 8% | 28% | nt | nt
c1ccc(-n2cnc3cc(NCc4ccco4)ccc32)cc1 | ? | 9.5µM* | ? | ? | 13µM* | 1%
CCOC(=O)c1ccc(NC(=O)c2ccco2)cc1 | 2.2µM* | 11µM* | ? | 3.5µM* | nt | nt
COC(=O)c1cc2oc3ccccc3c2n1CC(=O)Nc1ccc(F)c(Cl)c1 | nt | -14% | nt | nt | -8% | nt
COc1cc(NC(=O)c2ccnnc2)cc(C(=O)Nc2cccc(C(F)(F)F)c2)c1 | 2% | 19µM* | -2% | 0% | nt | nt
CCOC(=O)c1c(-c2ccccc2)cn2c(C)cc(C)nc12 | 2.8µM* | 3.4µM* | 16µM* | 3.2µM* | 11µM* | -1%
CC(=O)c1cc(-c2ccccc2)n(CC(=O)NCCc2ccc(C)cc2)c1C | nt | 4% | nt | nt | nt | nt
CC1CN(C(=O)c2ccc(COc3ccc4ccccc4c3)o2)CC(C)O1 (stereo not drawn) | ? | 17µM* | 11% | 22% | nt | -1%
CCOC(=O)c1sc(=NC(=O)c2ccccc2)n(C)c1C | 19% | 2.1µM* | ? | -1% | 8.9µM* | -7%
COC(=O)N(C)c1nc2ccccc2s1 | 28% | 24µM* | ? | 13% | -7% | -3%
CSc1ccc(-c2cc(=O)c3ccccc3o2)cc1 | ? | 4.8µM* | 9.2µM* | 24% | 11µM* | 4%
CCN(CC)S(=O)(=O)c1nnc(NC(=O)COc2ccccc2F)s1 | nt | 11µM* | nt | nt | nt | nt
COc1ccc(C(=O)NCCOc2ccccc2Cl)c(OC)c1OC | 3.2µM* | 15µM* | 15µM* | 4.5µM* | nt | nt
CCOc1ccc(NC(=O)CN(C)C(=O)c2cc(-c3ccc(OC)cc3)nc3ccccc23)cc1OCC | 2% | 13µM* | -27% | -1% | nt | nt
O=C(c1cccs1)c1coc2ccc(O)c(CN3CCOCC3)c12 | 4% | 1% | 0% | -3% | 7% | 13%
Cc1ccc(NC(=O)C(Cc2ccccc2)NS(=O)(=O)c2ccc3c(c2)c(=O)n(C)c(=O)n3C)cc1 (stereo not drawn) | nt | -6% | nt | nt | 3% | nt
CS(=O)(=O)Nc1cccc(-c2nccc(NCc3ccccc3)n2)c1 | nt | nt | nt | nt | -12% | -2%
COc1cc(/C=C2/NC(=O)N(c3cccc(Cl)c3)C2=O)ccc1O | -4% | 7% | 8% | -13% | nt | -5%
COc1cc(C(=O)NCc2ccc(-c3nc4ccccc4s3)cc2)cc(OC)c1OC | ? | 0.6µM* | ? | 23% | 18µM* | -4%
CCN(CC)c1nc2c(S(=O)(=O)c3cccc(Cl)c3)nnn2c2ccsc12 | nt | -1% | nt | nt | nt | nt
COC(=O)c1ccc(CSc2nnc(Nc3cccc(OC)c3)s2)o1 | 0% | ? | 0% | 0% | -22% | 0%
COc1ccc(C)cc1NS(=O)(=O)c1ccc2c3c(cccc13)C(=O)N2 | nt | -7% | nt | nt | -45% | nt
COc1ccc(N=c2ssnc2Cl)cc1 | 5% | ? | 2% | 4% | -5% | -1%
SMILES | Rab9 prom act | FLuc modulator | ELG1 genotoxic | NPC1 prom act | SMN2 splice enh | Luc counter
O=C(CC(=O)Nc1cccc(F)c1)Nc1cccc(F)c1 | 4% | 1% | 2% | 5% | nt | nt
CCOc1ccc(C2NC(=O)C(C#N)=C(S)N2c2ccc(OC)cc2)cc1OC (stereo not drawn) | 3% | 21µM* | 1% | 3% | -6% | 0%
O=C(Cn1c(=O)c(C(F)(F)F)nc2ccccc21)Nc1ccc(Br)cc1F | nt | 2% | nt | nt | nt | nt
Cn1cccc1/C=N/NC(=O)c1cccs1 | ? | 15µM* | ? | ? | nt | nt
Cc1cc2nc3ccc(=[N+](C)C)cc-3sc2cc1N | 14% | 17µM* | -2% | 12% | nt | nt
CCN(C(=O)Cn1nc2c3cc(F)ccc3n(Cc3cccc(C)c3)cc-2c1=O)c1cccc(C)c1 | nt | -4% | nt | nt | nt | nt
O=C(Cc1ccc(F)cc1)OCC(=O)c1cc2ccccc2o1 | 2% | 21µM* | 1% | 9% | 7% | 1%
O=c1sc2ccccc2n1CCOc1ccccc1 | ? | 13µM* | 21µM* | ? | ? | -10%
COc1ccc(-c2cn3cccc(C)c3n2)cc1F | 2.5µM* | 6µM* | 4.6µM* | ? | 5.6µM* | ?
CC(C)SCCCOc1ccc(C(C)(C)C)cc1 | -2% | 19µM* | 8% | 0% | 9% | 6%
Cc1ccc(CN(Cc2ccco2)c2cnc(S(C)(=O)=O)nc2C(=O)Nc2ccccc2Br)o1 | nt | -6% | nt | nt | nt | nt
Cc1c(NCc2nc3ccccc3[nH]2)c(=O)n(-c2ccccc2)n1C | 4% | 15µM* | 2% | -6% | -7% | -7%
CSc1ccccc1NC(=O)c1cnc2n(c1=O)CCS2 | 11% | -12% | 4% | 10% | -8% | -1%
COCCNC(=S)N/N=C(\C)c1ccccc1O | 0% | 17µM* | 5% | 25% | 29% | 3%
COc1ccc(S(=O)(=O)N2Cc3ccccc3CC2C(=O)Nc2cc(Cl)ccc2Cl)cc1 (stereo not drawn) | nt | -6% | nt | nt | -30% | nt
c1ccc(C(c2cccc3c2ccc2ccccc23)[C@H](c2ccccc2)c2cccc3c2ccc2ccccc23)cc1 (stereo partly drawn) | nt | nt | nt | nt | -1%[9.22 µM] | -3%[7.66 µM]
CC(=O)Oc1ccc2occ(-c3ccccc3)c2c1 | -2% | 19µM* | -4% | ? | nt | nt
OCc1cnc(SCc2ccccc2)n1Cc1ccccc1 | -1% | 0% | -1% | 0% | -2% | -1%
Cc1cccc(/C(N)=N/OC(=O)c2cccc3ccccc23)c1 | 4µM* | 4.3µM* | 15% | 3.5µM* | nt | nt
COCCCNC(=O)CN1C(=O)c2cccnc2Sc2ccccc21 | nt | 2% | nt | nt | nt | nt
Cc1ccc(CSc2nnc(SCC(=O)N/N=C/c3ccc(C(=O)O)cc3)s2)cc1 | -1% | 0.24µM* | 6% | -2% | nt | nt
COc1cccc(C(=O)Nc2ccc(C)cc2)c1 | 1µM* | 6µM* | 1.8µM* | 1.4µM* | 11µM* | -15%
Cc1ccc(CNC(=O)COC(=O)c2ccc(Br)o2)cc1 | 1% | nt | 3% | -1% | nt | nt
Cc1ccc(Nc2nc(N)c([N+](=O)[O-])c(NCCO)n2)cc1C | 10% | 15µM* | 18% | 20% | nt | nt
